Test results published in PubChem BioAssay (NCATS).
Where “and” joins values, the source holds several entries; their conditions need not be identical. Equal values may be shown once. Records with an inconclusive call do not appear. Calls of active or inactive are those of the source. Unless noted, calls come from the whole dose curve; as a rule, active = well fitted curve in the direction sought with a large enough effect; inconclusive = small, poorly fitted or top-dose-only effect, or another doubt; inactive = no such curve, though single readings can be large; an effect the other way counts as inactive or inconclusive.

Key:
[1] = Cellular Toxicity (caspase-3) BJ (AID 658);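 note: 0% = DMSO basal and 100% = 10 µM staurosporine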
Outline: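 Luminescent aminoluciferin-substrate cleavage reports caspase 3/7 activity in normal human BJ fibroblasts after 16 hr compound exposure at 37 °C. Normalized to DMSO (basal) and 10 uM staurosporine (100%); AC50 from Hill fit of concentration-response.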

[2] = target: Cytochrome P450 3A4 (Homo sapiens) (UniProt P08684); assay: qHTS Assay for Inhibitors and Substrates of Cytochrome P450 3A4 (AID 884); note: nearly all actives have a fitted effect of over 50% in size; note: potency is the fitted concentration of half-maximal effect
Outline: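 20 nM human CYP3A4 with 25 uM Luciferin-PPXE (at KM) in 200 mM KPO4, preincubated 10 min with compound; NADPH regeneration started a 60 min RT reaction. Luciferin detected by luminescence, normalized to 57 uM ketoconazole as full inhibition.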

[3] = target: Estrogen receptor (Homo sapiens) (UniProt P03372); assay: qHTS assay for small molecule antagonists of estrogen receptor alpha signaling (AID 588513; active = well fitted curve in the direction sought with a large enough effect in the signal ratio, with a control signal flat, not every such curve was filed as active; the % refers to the signal ratio; note: % is set by controls: 0 for no effect and ±100 for the full control effect)
Outline: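 Antagonist-mode qHTS in ER-alpha-UAS-bla HEK 293 cells: compound titration, 0.5nM estradiol for 18 h, CCF4 fluorescence, Hill-derived IC50.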

[4] = target: Estrogen receptor (Homo sapiens) (UniProt P03372); assay: qHTS assay for small molecule agonists of estrogen receptor alpha signaling (AID 588514; calls by dose curve; note: nearly all actives have a fitted effect of over 70% in size; note: potency is the fitted concentration of half-maximal effect;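 for activation: 0% = vehicle only and 100% = reference agonist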)
Outline: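 ER-alpha-UAS-bla GripTite HEK 293 cells in medium with 2% charcoal/dextran-treated FBS were treated with compound titrations at 37 C for 18 hrs; beta-lactamase reporter read by CCF4 fluorescence after 2 hrs at RT.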

[5] = target: Glucocorticoid receptor (Homo sapiens) (UniProt P04150); assay: qHTS assay for small molecule antagonists of glucocorticoid receptor signaling (AID 588533; active = well fitted inhibition curve with a large enough effect in the signal ratio, with a control signal flat, not every such curve was filed as active; the % refers to the signal ratio;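 note: cells stimulated with 2 nM dexamethasone as agonist; % is set by controls: 0 for no effect and ±100 for the full control effect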)
Outline: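 Antagonist-mode qHTS: compound titrations added to GRE-bla HeLa cells, then dexamethasone 2 nM final; 18 h, 37 C. CCF4 FRET fluorescence normalized to dexamethasone and DMSO; IC50 from Hill fit.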

[6] = target: Peroxisome proliferator-activated receptor delta (Homo sapiens) (UniProt Q03181); assay: qHTS assay for small molecule agonists of peroxisome proliferator-activated receptor delta signaling (AID 588534; calls by dose curve;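 note: 0% = DMSO basal wells and 100% = positive control agonist at 10 µM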)
Outline: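 Cell-based beta-lactamase reporter assay run in agonist mode: cells seeded and incubated 5 hrs at 37 C, compounds added and incubated 18 hrs at 37 C. CCF4 dye fluorescence read after 2 hrs at RT; EC50 and efficacy from Hill fits.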

[7] = target: Peroxisome proliferator-activated receptor gamma (Homo sapiens) (UniProt P37231); assay: qHTS assay for small molecule antagonists of peroxisome proliferator-activated receptor gamma signaling (AID 588537; active = well fitted inhibition curve with a large enough effect in the signal ratio, with a control signal flat, not every such curve was filed as active; the % refers to the signal ratio;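 note: reporter cells co-stimulated with 50 nM rosiglitazone agonist during compound treatment; % of control where 0% means no effect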)
Outline: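 PPAR-gamma-UAS-bla HEK293 cells (3000/well, 1% charcoal/dextran-stripped FBS) were preincubated 6-6.5 h at 37 C, given titrated compounds, then stimulated with 50 nM rosiglitazone for 16 h. Beta-lactamase activity was read with CCF4 dye; IC50 came from Hill fits.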

[8] = target: Vitamin D3 receptor (Homo sapiens) (UniProt P11473); assay: qHTS assay for small molecule antagonists of vitamin D receptor signaling (AID 588541; calls by dose curve;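 note: receptor activated by calcitriol during compound treatment; % is set by controls: 0 for no effect and ±100 for the full control effect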)
Outline: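 VDR-UAS-bla HEK293T cells (2000/well, 2% charcoal-stripped FBS) were treated with titrated compounds plus 1-alpha,25-dihydroxyvitamin D3 (50 nM or 3 nM final) for 16 h at 37 C. CCF4 beta-lactamase fluorescence was read; Hill fits gave IC50.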

[9] = target: Voltage-gated inwardly rectifying potassium channel KCNH2 (Homo sapiens) (UniProt Q12809); assay: qHTS Assay for Small Molecule Inhibitors of the Human hERG Channel Activity (AID 588834);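 note: lower thallium flux fluorescence means stronger hERG block; nearly all actives have a fitted effect of over 50% in size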; note: potency is the fitted concentration of half-maximal effect
Outline: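 Blockade is seen as reduced FluxOR thallium-flux fluorescence in U2OS cells expressing hERG from a BacMam construct, in Opti-MEM with 2% FCS. Concentration-response data fitted to the Hill equation for AC50.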

[10] = qHTS assay for small molecule activators of the nuclear factor-kappa B (NF-kB) signaling pathway (AID 651749; active = well fitted activation curve with a large enough effect in the signal ratio; the % refers to the signal ratio; note: % of control where 0% means no effect); details: NF-kB-bla ME-180 cells, beta-lactamase FRET ratio, 16 h; stronger effect = higher value
Outline: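 ME-180 cells stably carrying a beta-lactamase reporter under an NF-kB response element were exposed to compound or DMSO vehicle for 16 hr at 37C, 5% CO2. Pathway activation was read by FRET, since reporter expression disrupts FRET.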

[11] = qHTS assay for environmental chemicals that activate the Aryl hydrocarbon Receptor (AhR) signaling pathway (AID 651777); details: 1A2-DRE human hepatoma cells, luciferase, 24 h; activation: stronger effect = higher value; note: % of control where 0% means no effect; nearly all actives have a fitted effect of over 15% in size
Outline: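 Following a 24 hr incubation with test chemicals at 37 C and 5% CO2, 1A2-DRE human hepatoma cells received One-Glo reagent; after 30 min at room temperature, luciferase output reflected CYP1A2 induction via AhR.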

[12] = target: Nuclear receptor ROR-gamma (Homo sapiens) (UniProt P51449); assay: qHTS assay for small molecule antagonists of the retinoid-related orphan receptor gamma (ROR-gamma) signaling pathway (AID 651802); note: % is set by controls: 0 for no effect and ±100 for the full control effect; nearly all actives have a fitted effect of over 60% in size
Outline: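 CHO cells carrying TET-inducible ROR-gamma and an ROR response element–luciferase reporter were exposed to compound, then induced with doxycycline. After 16hr at 37C, luminescence was read; lower signal indicates antagonism.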

[13] = qHTS assay for small molecule antagonists of the retinoid-related orphan receptor gamma (ROR-gamma) signaling pathway - cell viability counter screen (AID 720652; active = well fitted curve in the direction sought with a large enough effect in the repeat runs; an effect the other way counts as inactive or inconclusive;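 note: compound exposure lasted 16 hr before ATP read; % is set by controls: 0 for no effect and ±100 for the full control effect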)
Outline: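 Counter screen in CHO cells carrying TET-inducible ROR-gamma and an ROR response element-luciferase reporter; cells plated 5 hr, compound pinned, doxycycline added, then 16 hr at 37 C. Viability read as intracellular ATP by CellTiter-Glo luminescence.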

[14] = target: Glucocorticoid receptor (Homo sapiens) (UniProt P04150); assay: qHTS assay for small molecule agonists of glucocorticoid receptor signaling (AID 588532; active = well fitted curve in the direction sought with a large enough effect in the signal ratio, with a control signal flat; the % refers to the signal ratio;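 note: 100% = dexamethasone at 0.1 µM and 0% = DMSO only wells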); details: HeLa MMTV-bla, beta-lactamase ratio, agonist, 18 h; stronger effect = higher value; percent of dexamethasone control, DMSO zero
Outline: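 Stimulation of a glucocorticoid response element-driven beta-lactamase gene was measured in HeLa cells. Responses were scaled between DMSO basal and 0.1 uM dexamethasone, then fitted for half-maximal stimulation.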

[15] = qHTS assay for small molecule agonists of the antioxidant response element (ARE) signaling pathway (AID 651741; active = well fitted activation curve with a large enough effect in the signal ratio; the % refers to the signal ratio; note: potency is the fitted concentration of half-maximal effect; for activation: % of control where 0% means no effect)
Outline: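 ARE-bla HepG2 cells (beta-lactamase reporter under ARE control) were plated at 2,000 cells/well, preincubated 5 h at 37 C/5% CO2, then treated with DMSO-dissolved compounds for 16 h at 37 C; LiveBLAzer B/G FRET substrate added, fluorescence read after 2 h at room temperature.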

[16] = qHTS assay for small molecule activators of the p53 signaling pathway (AID 651743; active = well fitted activation curve with a large enough effect in the signal ratio, not every such curve was filed as active; the % refers to the signal ratio; note: % of control where 0% means no effect); details: HCT-116 p53RE-bla, beta-lactamase FRET ratio, 16 h; activation: stronger effect = higher value
Outline: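 p53RE-bla HCT-116 cells with a stably integrated beta-lactamase reporter under p53 response elements were plated, rested 5 hours at 37 C/5% CO2, then exposed to compounds in DMSO for 16 hours at 37 C. LiveBLAzer B/G FRET substrate was read after 2 hours at room temperature.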

[17] = Cell Viability - N2a (AID 540); details: N2a mouse neuroblastoma cell viability; activity change, negative = cytotoxicity: at 92.2 µM (top of the series);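 note: plate controls were DMSO alone for no effect and tamoxifen control for full effect; nearly all actives have a fitted effect of over 45% in size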
Outline: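 Mouse neuroblastoma N2a cells (1500/well) were preincubated 5 hr at 37 °C, then exposed to compounds for 40 hr at 37 °C in complete medium. Viability was read as intracellular ATP by CellTiter-Glo luminescence; AC50 from Hill fits.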

[18] = qHTS assay for small molecule disruptors of the mitochondrial membrane potential - 1 hr assay (AID 651754; calls by dose curve; note: nearly all actives have a fitted effect of over 35% in size; note: potency is the fitted concentration of half-maximal effect)
Outline: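 HepG2 cells, attached overnight at 37C, were exposed to compound or DMSO vehicle for 1 hr at 37C, 5% CO2, then stained with Mito-MPS dye for 30 min. Red aggregate versus green monomer fluorescence reports membrane potential.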

[19] = qHTS assay for small molecule antagonists of peroxisome proliferator-activated receptor delta signaling (AID 588535; active = well fitted inhibition curve with a large enough effect in the signal ratio, with a control signal flat, not every such curve was filed as active; the % refers to the signal ratio;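 for max response: cells co-treated with a PPAR-delta agonist as stimulator during compound exposure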); details: HEK293T PPARd-UAS-bla, beta-lactamase FRET ratio, 18 h; 460 nm channel
Outline: (§1)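 GeneBLAzer PPAR-delta-UAS-bla HEK293T cells in medium with 2% charcoal/dextran FBS were preincubated 5 hrs at 37 C, then given compounds, incubated 18 hrs at 37 C, and read by CCF4 beta-lactamase fluorescence; IC50 from Hill fits.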

[20] = target: Peroxisome proliferator-activated receptor delta (Homo sapiens) (UniProt Q03181); assay: as above
Outline: as §1

Chain of Peroxisome proliferator-activated receptor gamma (Homo sapiens) (P37231 whole entry, looked up): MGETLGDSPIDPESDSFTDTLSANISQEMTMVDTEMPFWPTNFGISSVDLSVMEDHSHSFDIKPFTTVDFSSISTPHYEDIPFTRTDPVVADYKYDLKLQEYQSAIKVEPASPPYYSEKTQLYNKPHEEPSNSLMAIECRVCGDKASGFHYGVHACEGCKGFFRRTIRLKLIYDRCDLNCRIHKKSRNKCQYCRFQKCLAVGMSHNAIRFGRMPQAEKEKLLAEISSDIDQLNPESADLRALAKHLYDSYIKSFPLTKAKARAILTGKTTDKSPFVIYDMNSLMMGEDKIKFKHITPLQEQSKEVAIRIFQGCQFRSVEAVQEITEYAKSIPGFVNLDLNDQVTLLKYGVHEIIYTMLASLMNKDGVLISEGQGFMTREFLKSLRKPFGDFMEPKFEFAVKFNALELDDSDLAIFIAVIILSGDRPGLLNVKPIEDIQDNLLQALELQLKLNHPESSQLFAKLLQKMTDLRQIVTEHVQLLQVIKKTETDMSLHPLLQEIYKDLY
Chain of Vitamin D3 receptor (Homo sapiens) (P11473 whole entry, looked up): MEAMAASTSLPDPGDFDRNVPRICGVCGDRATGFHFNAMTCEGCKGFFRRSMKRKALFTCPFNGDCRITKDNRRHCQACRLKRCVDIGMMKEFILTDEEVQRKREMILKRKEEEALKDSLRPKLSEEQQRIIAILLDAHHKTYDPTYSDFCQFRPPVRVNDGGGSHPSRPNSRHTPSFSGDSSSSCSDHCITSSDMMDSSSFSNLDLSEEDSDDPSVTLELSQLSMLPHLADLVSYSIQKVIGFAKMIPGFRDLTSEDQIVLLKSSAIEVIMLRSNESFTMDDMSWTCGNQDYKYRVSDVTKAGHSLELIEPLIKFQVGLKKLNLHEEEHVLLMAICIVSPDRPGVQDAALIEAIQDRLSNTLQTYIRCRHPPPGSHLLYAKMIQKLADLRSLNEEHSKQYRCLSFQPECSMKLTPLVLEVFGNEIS
Chain of Peroxisome proliferator-activated receptor delta (Homo sapiens) (Q03181 whole entry, looked up): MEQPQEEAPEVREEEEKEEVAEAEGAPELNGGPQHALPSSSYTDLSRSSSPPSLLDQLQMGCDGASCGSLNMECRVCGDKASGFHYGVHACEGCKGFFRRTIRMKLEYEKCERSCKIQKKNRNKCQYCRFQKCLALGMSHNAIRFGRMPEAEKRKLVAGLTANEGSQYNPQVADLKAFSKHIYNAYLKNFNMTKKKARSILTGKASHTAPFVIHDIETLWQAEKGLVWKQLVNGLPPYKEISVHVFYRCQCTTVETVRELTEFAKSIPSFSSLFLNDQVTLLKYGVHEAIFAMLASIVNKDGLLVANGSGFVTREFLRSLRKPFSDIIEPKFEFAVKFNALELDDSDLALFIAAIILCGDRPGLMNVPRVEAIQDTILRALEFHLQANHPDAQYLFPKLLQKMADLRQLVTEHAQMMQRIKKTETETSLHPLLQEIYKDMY
Chain of Voltage-gated inwardly rectifying potassium channel KCNH2 (Homo sapiens) (Q12809 whole entry, looked up): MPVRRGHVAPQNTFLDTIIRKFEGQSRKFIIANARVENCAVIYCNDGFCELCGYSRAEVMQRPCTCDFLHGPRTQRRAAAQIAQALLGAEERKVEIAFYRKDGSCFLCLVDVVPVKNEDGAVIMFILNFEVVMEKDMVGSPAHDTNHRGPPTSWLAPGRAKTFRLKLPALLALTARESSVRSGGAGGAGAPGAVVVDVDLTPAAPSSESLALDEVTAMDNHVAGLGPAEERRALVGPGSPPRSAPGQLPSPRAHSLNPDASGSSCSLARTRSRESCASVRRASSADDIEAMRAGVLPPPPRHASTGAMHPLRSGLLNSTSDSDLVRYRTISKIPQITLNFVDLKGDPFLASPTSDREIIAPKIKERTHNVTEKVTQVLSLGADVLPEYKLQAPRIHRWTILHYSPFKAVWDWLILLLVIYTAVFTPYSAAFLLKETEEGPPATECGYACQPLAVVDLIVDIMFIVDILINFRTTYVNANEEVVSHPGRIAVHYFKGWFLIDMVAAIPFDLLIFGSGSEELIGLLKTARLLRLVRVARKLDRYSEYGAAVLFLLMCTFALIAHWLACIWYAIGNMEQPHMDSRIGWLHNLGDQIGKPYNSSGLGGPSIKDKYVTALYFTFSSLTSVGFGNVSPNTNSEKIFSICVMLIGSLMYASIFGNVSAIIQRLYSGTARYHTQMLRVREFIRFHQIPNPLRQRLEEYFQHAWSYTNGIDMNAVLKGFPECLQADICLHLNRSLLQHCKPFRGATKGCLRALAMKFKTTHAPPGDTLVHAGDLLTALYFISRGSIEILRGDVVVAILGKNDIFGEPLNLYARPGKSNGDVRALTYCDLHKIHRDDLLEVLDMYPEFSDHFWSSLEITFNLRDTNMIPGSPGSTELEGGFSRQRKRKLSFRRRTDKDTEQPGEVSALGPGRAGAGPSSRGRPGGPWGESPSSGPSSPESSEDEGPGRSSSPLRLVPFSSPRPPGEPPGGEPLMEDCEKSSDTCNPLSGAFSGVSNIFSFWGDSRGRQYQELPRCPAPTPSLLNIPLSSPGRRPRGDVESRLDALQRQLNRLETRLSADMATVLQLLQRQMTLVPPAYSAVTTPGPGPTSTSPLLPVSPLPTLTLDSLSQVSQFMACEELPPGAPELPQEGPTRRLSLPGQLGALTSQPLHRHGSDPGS
Chain of Nuclear receptor ROR-gamma (Homo sapiens) (P51449 whole entry, looked up): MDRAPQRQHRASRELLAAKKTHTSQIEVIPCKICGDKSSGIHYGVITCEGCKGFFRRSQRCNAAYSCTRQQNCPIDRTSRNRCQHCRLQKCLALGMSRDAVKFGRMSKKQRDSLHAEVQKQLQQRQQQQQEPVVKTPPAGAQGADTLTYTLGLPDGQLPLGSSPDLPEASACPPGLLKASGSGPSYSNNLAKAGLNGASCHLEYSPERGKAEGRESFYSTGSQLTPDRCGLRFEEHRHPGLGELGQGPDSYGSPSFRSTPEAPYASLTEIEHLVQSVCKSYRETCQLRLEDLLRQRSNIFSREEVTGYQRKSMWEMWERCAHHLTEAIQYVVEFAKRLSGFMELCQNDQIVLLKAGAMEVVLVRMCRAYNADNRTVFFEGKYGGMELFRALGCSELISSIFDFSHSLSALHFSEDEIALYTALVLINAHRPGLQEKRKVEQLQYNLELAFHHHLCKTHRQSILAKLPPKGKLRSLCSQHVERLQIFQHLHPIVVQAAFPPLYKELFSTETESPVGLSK
Chain of Cytochrome P450 3A4 (Homo sapiens) (P08684 whole entry, looked up): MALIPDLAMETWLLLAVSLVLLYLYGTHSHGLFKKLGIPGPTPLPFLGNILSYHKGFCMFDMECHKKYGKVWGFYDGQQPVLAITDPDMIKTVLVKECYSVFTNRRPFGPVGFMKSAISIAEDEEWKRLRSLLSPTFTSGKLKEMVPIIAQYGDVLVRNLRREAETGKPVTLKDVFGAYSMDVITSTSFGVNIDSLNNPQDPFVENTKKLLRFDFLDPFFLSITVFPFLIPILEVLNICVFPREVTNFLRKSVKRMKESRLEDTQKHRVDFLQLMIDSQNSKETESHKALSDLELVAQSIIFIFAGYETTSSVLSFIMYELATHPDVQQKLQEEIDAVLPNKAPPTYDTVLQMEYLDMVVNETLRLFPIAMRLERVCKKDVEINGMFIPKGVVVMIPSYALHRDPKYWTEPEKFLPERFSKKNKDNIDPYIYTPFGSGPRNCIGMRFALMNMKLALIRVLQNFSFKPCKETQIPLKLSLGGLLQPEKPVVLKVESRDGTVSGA
Chain of Glucocorticoid receptor (Homo sapiens) (P04150 whole entry, looked up): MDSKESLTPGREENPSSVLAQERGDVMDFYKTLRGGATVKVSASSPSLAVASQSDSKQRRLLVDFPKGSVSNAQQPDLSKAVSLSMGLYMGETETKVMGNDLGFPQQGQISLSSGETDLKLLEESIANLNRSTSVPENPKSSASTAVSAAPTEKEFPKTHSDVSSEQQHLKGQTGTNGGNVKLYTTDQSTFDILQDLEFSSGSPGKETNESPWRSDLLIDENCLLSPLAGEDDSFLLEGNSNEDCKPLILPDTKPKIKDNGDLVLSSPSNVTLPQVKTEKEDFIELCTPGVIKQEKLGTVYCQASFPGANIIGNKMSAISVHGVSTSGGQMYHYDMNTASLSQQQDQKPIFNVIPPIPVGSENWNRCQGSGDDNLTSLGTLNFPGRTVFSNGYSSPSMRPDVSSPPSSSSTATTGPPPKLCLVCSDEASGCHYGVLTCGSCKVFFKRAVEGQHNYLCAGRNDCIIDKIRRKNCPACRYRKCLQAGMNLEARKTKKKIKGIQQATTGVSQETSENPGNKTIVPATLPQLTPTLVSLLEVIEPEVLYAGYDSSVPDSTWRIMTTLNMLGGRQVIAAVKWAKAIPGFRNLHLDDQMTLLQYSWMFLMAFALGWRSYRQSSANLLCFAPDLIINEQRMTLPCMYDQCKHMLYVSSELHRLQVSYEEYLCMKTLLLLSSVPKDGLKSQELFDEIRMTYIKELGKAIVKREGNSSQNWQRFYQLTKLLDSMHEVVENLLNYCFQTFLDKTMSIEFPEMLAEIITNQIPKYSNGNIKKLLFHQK
Chain of Estrogen receptor (Homo sapiens) (P03372 whole entry, looked up): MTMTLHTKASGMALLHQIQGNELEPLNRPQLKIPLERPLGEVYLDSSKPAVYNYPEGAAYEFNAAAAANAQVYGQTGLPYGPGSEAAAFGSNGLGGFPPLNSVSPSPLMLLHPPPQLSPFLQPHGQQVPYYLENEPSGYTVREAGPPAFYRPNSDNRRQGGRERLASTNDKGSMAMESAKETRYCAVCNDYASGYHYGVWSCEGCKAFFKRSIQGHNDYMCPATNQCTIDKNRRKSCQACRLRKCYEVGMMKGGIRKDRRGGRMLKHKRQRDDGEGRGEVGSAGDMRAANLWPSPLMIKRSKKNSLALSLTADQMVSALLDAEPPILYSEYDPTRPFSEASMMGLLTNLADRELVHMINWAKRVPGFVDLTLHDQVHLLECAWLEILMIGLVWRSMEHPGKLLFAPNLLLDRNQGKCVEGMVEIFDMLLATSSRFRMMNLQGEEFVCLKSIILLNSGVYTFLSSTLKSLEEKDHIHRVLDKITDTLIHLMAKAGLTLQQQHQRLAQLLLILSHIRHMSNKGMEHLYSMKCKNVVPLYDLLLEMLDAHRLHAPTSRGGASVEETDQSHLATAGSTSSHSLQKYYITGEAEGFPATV

Clc1ccc(C(Cl)(Cl)Cl)cc1Cl
active: Potency [9] 11.2 µM
inactive: outcome [1] | Potency [2] | Potency [3] | Potency [4] | outcome [5] | outcome [6] | Potency [7] | outcome [8] | activation [10] -1.35% | activation [11] -0.831% | Potency [12] | Potency [13]

Cc1ccc(N)c(N)c1
active: Potency [15] 37.6 µM
inactive: outcome [1] | activation [14] 0.413% | outcome [8] | Potency [9] | activation [16] -0.898% | activation [10] -0.795% | Potency [12]

BrCC(Br)C1CCC(Br)C(Br)C1 (stereo not drawn)
active: Potency [9] 22.4 µM
inactive: Potency [17] | outcome [1] | Potency [2] | activation [14] 3.61% | activation [10] -1.21% | Potency [18] | activation [11] -0.172% | Potency [12] | Potency [13]

ClCC(Cl)Cl
-51.8%: max response [19]
inactive: Potency [17] | outcome [1] | Potency [2] | outcome [6] | outcome [8] | Potency [9] | Potency [15] | activation [16] -0.152% | Potency [18] | activation [11] 1.04% | Potency [12] | Potency [13]

C=CCCC#N
inactive: Potency [17] | Potency [2] | Potency [3] | Potency [4] | activation [14] -1.36% | outcome [8] | Potency [9] | activation [16] -2.14% | activation [10] 0.189% | Potency [18] | Potency [12] | Potency [13]

CC[N+](=O)[O-]
inactive: outcome [1] | Potency [2] | activation [14] 5.8% | outcome [5] | outcome [6] | Potency [7] | outcome [8] | Potency [9] | Potency [15] | activation [16] -3.29% | activation [10] 1.19% | Potency [18] | Potency [12] | Potency [13]

CCSC(=O)N1CCCCCC1
-18%: max response [19]
inactive: Potency [17] | Potency [2] | Potency [3] | Potency [4] | outcome [6] | outcome [20] | Potency [7] | Potency [9] | activation [16] -3.15% and 2.49% | activation [10] 0.506% and -0.843% | activation [11] -0.667% and 0.714% | Potency [13]
active: Potency [15] 66.8 µM

Cc1cc(-c2ccc(N)c(C)c2)ccc1N
active: Potency [4] 22.4 µM | Potency [15] 12.2 µM and 6.86 µM
inactive: outcome [1] | Potency [3] | Potency [7] | outcome [8] | Potency [9] | activation [16] -1.87% and -0.84% and 2.36% | Potency [12]

Nc1ccccc1-c1ccccc1
inactive: Potency [17] | outcome [1] | Potency [2] | Potency [3] | activation [14] -2.58% | outcome [5] | outcome [8] | Potency [9] | activation [16] -6.93% | activation [10] -2.55% | Potency [12] | Potency [13]
active: Potency [15] 42.2 µM

CC(C)(C)C(O)(CCc1ccc(Cl)cc1)Cn1cncn1 (stereo not drawn)
active: Potency [2] 0.501 µM | Potency [9] 20 µM
inactive: outcome [1] | activation [14] 3.38% and -5.28% | outcome [5] | outcome [6] | outcome [20] | Potency [7] | outcome [8] | Potency [15] | activation [16] -3.53% and -2.93% | activation [10] -0.348% and -1.3% | Potency [18] | activation [11] 0.583% and 1.83% | Potency [13]
-43.6% and 58.8%: max response [19]

C=CC=O
40.7%: max response [19]
active: Potency [15] 47.3 µM
inactive: Potency [17] | outcome [1] | Potency [2] | activation [14] -2.21% | outcome [5] | outcome [6] | outcome [20] | outcome [8] | Potency [9] | activation [16] -0.485% | activation [10] -0.542% | Potency [12] | Potency [13]

CN(C)N=O
inactive: outcome [1] | Potency [2] | activation [14] -2.94% | outcome [5] | outcome [8] | Potency [9] | Potency [15] | activation [10] -0.838% | Potency [18] | activation [11] 0.336% | Potency [13]

C=CCO
inactive: Potency [17] | outcome [1] | Potency [2] | activation [14] 3.6% | outcome [5] | outcome [6] | outcome [20] | Potency [9] | Potency [15] | activation [16] -1.01% | activation [10] 0.305% | Potency [18] | activation [11] -0.568% | Potency [13]
11.9%: max response [19]

Clc1ccc(Cl)c(Cl)c1
inactive: Potency [17] | Potency [2] | outcome [20] | Potency [7] | outcome [8] | Potency [15] | activation [11] 0.0505% and 0.0105% | Potency [12]
-17.8% and 7%: max response [19]

ClC(Cl)Br
inactive: Potency [17] | outcome [1] | Potency [2] | Potency [3] | Potency [4] | activation [14] -5.41% | outcome [5] | outcome [6] | outcome [20] | Potency [7] | outcome [8] | Potency [9] | activation [10] -1.16% | Potency [18] | Potency [12] | Potency [13]
-6.86%: max response [19]

ClCCBr
-34.3%: max response [19]
inactive: Potency [3] | Potency [4] | Potency [7] | Potency [15] | activation [16] 0.777% | activation [10] 0.431% | Potency [18] | activation [11] 3.31% | Potency [12]

COc1cc(-c2ccc(N)c(OC)c2)ccc1N
17.7% and -36%: max response [19]
active: Potency [2] 12.6 µM | Potency [15] 1.06 µM and 2.17 µM | Potency [18] 37.6 µM
inactive: Potency [17] | outcome [1] | outcome [6] | Potency [7] | outcome [8] | Potency [9] | activation [16] 0.265% and -0.413% and 0.709% | activation [10] 0.354% and 3.2% and 2.92% | Potency [12]

O=[N+]([O-])c1cc(Cl)c(Cl)cc1Cl
inactive: Potency [17] | outcome [1] | Potency [2] | Potency [3] | Potency [4] | activation [14] -2.16% | outcome [5] | outcome [6] | Potency [7] | outcome [8] | Potency [9] | Potency [18] | activation [11] -0.111% | Potency [12]
active: Potency [15] 26.6 µM
5.75%: max response [19]
